Test results taken from PubChem BioAssay (NCI).
About 83,000 compounds went through this panel and 20% of them were active in at least one assay; those are over-represented in the sample as a whole.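 A percent growth of 40 corresponds to 60% growth inhibition; 0 means no net growth; -100 means all cells died. Active threshold: below 10.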 Active and inactive are the calls of the source.

What was measured:
Test in all cases: NCI-60 one-dose screen, 48 h (100 = growth as untreated, 0 = no growth, -100 = all killed)
Conditions in all cases: 10 µM unless noted
[1] = tested on: HCT-15 colon
[2] = tested on: HT29 colon
[3] = tested on: SNB-75 CNS
[4] = tested on: SNB-19 CNS
[5] = tested on: U251 CNS
[6] = tested on: PC-3 prostate
[7] = tested on: SK-MEL-5 melanoma
[8] = tested on: UACC-62 melanoma
[9] = tested on: LOX IMVI melanoma
[10] = tested on: SK-MEL-28 melanoma
[11] = tested on: SK-MEL-2 melanoma
[12] = tested on: EKVX NSCLC
[13] = tested on: SN12C renal
[14] = tested on: TK-10 renal
[15] = tested on: ACHN renal
[16] = tested on: CAKI-1 renal
[17] = tested on: A498 renal
[18] = tested on: CCRF-CEM leukemia
[19] = tested on: MOLT-4 leukemia
[20] = tested on: UO-31 renal

Measured: growth

COc1cc2cc(C(=O)N3C[C@@H](CCl)c4c3cc(OC(=O)N(C)CCSSCCN3CCOCC3)c3ccccc43)[nH]c2c(OC)c1OC
active: [1] -11.1% | [2] -10% | [3] -74.6% | [4] -99.6% | [5] -24.1% | [6] -12.2% | [7] -46.5% | [8] -80.3% | [9] -69.2% | [10] -60.7% | [11] -86.8% | [12] -40.1% | [13] -48.4% | [14] -40% | [15] -18.9% | [16] -45.3% | [17] -15.9% | [18] -15.9% | [19] -18.2%

N#Cc1c(-c2ccc(F)cc2)nc(SCc2ccccc2)nc1N1CCNCC1
active: [1] -87.9% | [2] -70.7% | [3] -93% | [4] -81.4% | [5] -95.8% | [6] -51.6% | [7] -100% | [8] -97.3% | [9] -93.6% | [10] -96.3% | [11] -82.9% | [12] -98.3% | [20] -82.7% | [15] -99% | [16] -95.3% | [17] -13.8% | [18] -3.47% | [19] -0.64%

Cc1ccc(O)cc1Nc1nc(SCCN2CCOCC2)nc2c1cnn2CC(Cl)c1ccc(Br)cc1 (centres undefined)
inactive: [4] 20.6% | [5] 15.4% | [6] 17% | [8] 15.6% | [10] 17.1% | [12] 21% | [13] 20% | [14] 17.8% | [17] 29.3%
active: [1] 0.154% | [2] -30.2% | [3] 4.06% | [7] -0.938% | [9] -88.4% | [20] 6.07% | [15] 1.87% | [16] -31.5% | [18] 5.71% | [19] -24.6%

CC1=C(C(=O)OC(C)C)C(c2ccc(O)cc2)NC(=O)N1 (centres undefined)
inactive: [1] 105% | [2] 107% | [3] 115% | [4] 95% | [5] 103% | [6] 92.1% | [7] 107% | [8] 95.4% | [9] 98% | [10] 112% | [12] 96.1% | [13] 106% | [20] 92.2% | [14] 90.2% | [15] 106% | [16] 95.3% | [17] 113% | [18] 93.9% | [19] 97.8%

c1n[nH]cc1-c1nc2ccc3cn[nH]c3c2c2c1CCCC2
inactive: [1] 96.2% | [2] 95.5% | [3] 108% | [4] 82.2% | [5] 88% | [6] 73.4% | [7] 81.7% | [8] 81.4% | [9] 69.9% | [10] 98.2% | [12] 69.1% | [13] 74.3% | [20] 61.1% | [15] 73.5% | [16] 39.2% | [17] 93.8% | [18] 104% | [19] 92.7%

N/C(=N\c1nc2ccc([N+](=O)[O-])cc2s1)NC(=O)Nc1ccccc1Cl
inactive: [1] 28.3% | [2] 62.1% | [3] 24.4% | [4] 49.7% | [6] 69% | [7] 44.7% | [8] 54.8% | [9] 29.6% | [10] 60.5% | [12] 58.4% | [13] 25.5% | [14] 17.8% | [16] 43.1% | [18] 74.9% | [19] 83.5%
active: [5] -0.568% | [20] -32.1% | [15] -41.4% | [17] -5.78%

CC(C)C[C@H](NC(=O)CNC(=O)C[C@H]1O[C@@H]2OC3(C)CC[C@H]4[C@H](C)CC[C@@H]([C@H]1C)[C@@]24O3)B(O)O
active: [2] -43.6% | [3] -34.8% | [6] 9.34% | [7] -87.6% | [8] -81.2% | [9] -83.6% | [10] -34.4% | [15] 6.33% | [18] -12.4% | [19] 7.31%
inactive: [1] 33.1% | [4] 28.2% | [5] 17.4% | [12] 27.3% | [20] 10.5% | [14] 12.1% | [16] 15.8% | [17] 21.1%

O=C(N/N=C/c1ccsc1)c1[nH]c2ccc(Br)cc2c1-c1ccccc1
active: [1] -62.8% | [2] -62.8% | [3] -32.3% | [4] -41.5% | [5] -89.1% | [6] -26.1% | [7] -97.2% | [8] -91.6% | [9] -100% | [10] -87.4% | [12] -26.3% | [13] -87.5% | [14] -13.3% | [15] -28% | [16] -21.8% | [17] -48.1% | [18] 6.69% | [19] -8.25%

S=C(NCCc1ccccc1)Nc1ccc(OCc2nc3ccc(Cl)cc3[nH]2)cc1
inactive: [2] 32.2% | [3] 33.4% | [4] 46.7% | [5] 16% | [6] 39.8% | [7] 40.8% | [8] 34.5% | [10] 48% | [12] 33.1% | [13] 11.6% | [20] 13.9% | [14] 62.4% | [15] 14% | [16] 25.2% | [17] 95.6% | [19] 13.8%
active: [1] 4.3% | [9] -46.3% | [18] 9.55%

Cn1cc(-c2cc(N)n3nc(-c4c[nH]c5ccc(F)cc45)cc3n2)c2cccnc21
active: [1] -52.3% | [2] -70.1% | [3] -48.5% | [4] -24.8% | [5] -84.7% | [6] -45.3% | [7] -98.4% | [8] -93.6% | [9] -97.9% | [10] -92.6% | [12] -64.9% | [13] -80.6% | [20] -75.8% | [14] -68.7% | [15] -93.8% | [16] -70.7% | [17] -74.8% | [18] -34.6% | [19] -30.1%

CCCCCCCCc1ccc(C(=O)Nc2ccc(C)cc2C(=O)O)cc1
inactive: [1] 53.2% | [2] 109% | [3] 106% | [4] 67.5% | [5] 75.4% | [6] 66.6% | [7] 87.1% | [8] 87.8% | [9] 89.9% | [10] 108% | [12] 77.5% | [13] 89.5% | [20] 76.3% | [14] 103% | [15] 69.4% | [16] 85.4% | [17] 109% | [18] 53.9% | [19] 75.3%

OC(c1ccccc1)(c1ccccc1)C1CCN(c2ccc3nnc(Cl)n3n2)CC1
inactive: [1] 18.1% | [2] 26.8% | [3] 61.3% | [4] 63.3% | [5] 45.9% | [6] 16.2% | [8] 54.5% | [9] 38.3% | [10] 52.2% | [12] 19.9% | [13] 50.1% | [14] 49.7% | [15] 29.7% | [16] 30.8% | [17] 77.8% | [18] 18.2%
active: [7] -84.6% | [20] -74.1% | [19] -2.45%

Cc1ccc(C(=O)Nc2ccc(-n3ccnc3)c(C(F)(F)F)c2)cc1C#Cc1cnc2cccnn12
inactive: [1] 20.7% | [2] 17.8% | [4] 36.4% | [5] 33.6% | [12] 27.5% | [13] 14.4% | [14] 23% | [15] 12.3% | [18] 22.9%
active: [3] -2.9% | [6] -16.3% | [7] -55% | [8] -15.1% | [9] 3.66% | [10] -10.8% | [20] 5.87% | [16] -4.4% | [17] -6.46% | [19] -32.5%

O=c1ccc(Cn2c(C(F)(F)F)cc3c(Cl)ncnc32)c[nH]1
inactive: [2] 78.1% | [3] 13.1% | [4] 47.4% | [5] 98.5% | [6] 78.4% | [8] 19.3% | [10] 40.8% | [12] 95.4% | [13] 47.9% | [16] 78.1% | [17] 136% | [18] 11.8%
active: [1] 0.0667% | [7] 6.31% | [9] -61.8% | [20] -88.4% | [15] -54.5% | [19] -26.6%

CCCCC[C@@H]1C/C=C(\C)[C@@H](O)C(C)(C)C(=O)[C@@H](C)/C=C(\C)[C@@H]2C[C@H](O)C[C@](O)(CC(=O)O1)O2
active: [7] -17.6% | [11] 9.84%
inactive: [1] 38.4% | [2] 50.4% | [3] 32.9% | [4] 37.2% | [5] 61.2% | [6] 21.4% | [8] 55.8% | [10] 76.3% | [12] 21.4% | [13] 76.8% | [20] 20.4% | [14] 55.1% | [15] 19.7% | [16] 47.1% | [17] 30% | [18] 28.9% | [19] 18.2%

CCCn1c(NC(=O)c2cccc(C(N)=O)c2)nc2cc(CN3CCCCC3)ccc21
inactive: [1] 77.9% | [2] 87.1% | [3] 133% | [4] 113% | [5] 116% | [6] 77% | [7] 88% | [8] 113% | [9] 96.5% | [10] 112% | [12] 100% | [13] 89% | [20] 67.5% | [14] 92.6% | [15] 77.8% | [16] 53.3% | [17] 170% | [18] 94.7% | [19] 94.8%
